An excerpt weighted towards active compounds, which were near 18% of everything screened.
VDR inh – blocks the human vitamin D receptor; P11473; VDR-SRC2-3 peptide fluorescence polarization, 2 h; Potency, µM, without a hit: max response, negative = inhibition, actives largely listed as inhibitors; 0.93% of 400,000 active; AID 504847
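Reagent solutions, kept cold and dark, are dispensed first; compounds are then pinned in at 23 nl, plates briefly spun, and incubated 2 h at ambient temperature. Inhibition of VDR–SRC2-3 peptide binding is read by fluorescence polarization.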
DT40 TDP1 CPT – DT40-hTDP1 cell growth loss with CPT; 12% of 420,000 active; AID 686979; chicken DT40 Tdp1-/-;hTDP1 cells + 20 nM CPT, ATP luminescence, 48 h; Potency, µM (series often up to 46.2 µM), without a hit: at the top dose activity change, negative = growth inhibition, actives largely listed as inhibitors; note: nearly all actives have a fitted effect of over 55% in size
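Cell growth measured by CellTiter-Glo luminescence after a minimum 48 h, 37 C compound exposure with 20 nM CPT in Tdp1-knockout DT40 cells stably expressing hTDP1, seeded 400/well; qHTS titration format.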
KAT2A inh – GCN5L2 (KAT2A) acetyltransferase inhibition. Potency, µM (series often up to 58.9 µM), for inactives: at the top dose activity change, negative = inhibition, usual class: inhibitors. 0.21% of 390,000 active. AID 504327. GCN5L2 HAT assay, ThioGlo1 CoA-SH fluorescence
Target sequence (Q92830 whole entry, looked up): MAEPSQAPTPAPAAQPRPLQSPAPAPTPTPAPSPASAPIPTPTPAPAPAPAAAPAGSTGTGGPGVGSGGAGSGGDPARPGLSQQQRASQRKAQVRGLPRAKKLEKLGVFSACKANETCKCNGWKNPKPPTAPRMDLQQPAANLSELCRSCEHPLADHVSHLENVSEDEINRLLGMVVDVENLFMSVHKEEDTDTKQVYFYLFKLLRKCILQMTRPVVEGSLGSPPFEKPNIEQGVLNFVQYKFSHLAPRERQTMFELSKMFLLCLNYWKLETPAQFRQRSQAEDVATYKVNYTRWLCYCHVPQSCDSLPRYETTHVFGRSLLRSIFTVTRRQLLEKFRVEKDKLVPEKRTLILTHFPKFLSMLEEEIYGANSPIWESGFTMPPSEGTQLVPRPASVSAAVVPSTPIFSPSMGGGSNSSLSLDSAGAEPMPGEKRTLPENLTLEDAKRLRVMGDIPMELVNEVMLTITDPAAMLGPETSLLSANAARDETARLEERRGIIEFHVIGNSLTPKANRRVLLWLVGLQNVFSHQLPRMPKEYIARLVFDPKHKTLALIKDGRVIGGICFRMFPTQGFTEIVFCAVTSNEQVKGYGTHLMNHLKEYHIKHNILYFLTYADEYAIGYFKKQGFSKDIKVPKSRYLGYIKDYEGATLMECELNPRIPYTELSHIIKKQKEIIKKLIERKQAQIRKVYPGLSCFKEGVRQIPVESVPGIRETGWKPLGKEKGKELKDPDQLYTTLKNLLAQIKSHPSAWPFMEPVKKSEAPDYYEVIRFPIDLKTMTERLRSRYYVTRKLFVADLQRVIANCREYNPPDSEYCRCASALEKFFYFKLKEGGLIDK
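Titration-based screen in which CoA formation is detected via maleimide probe ThioGlo1 (50uM) turning fluorescent on thiol reaction; substrates H3(1-25) 75uM and acetyl-CoA 70uM, GCN5L2 20nM, 20 min incubation at room temperature.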
TDP1 cell noCPT – qHTS for Inhibitors of human tyrosyl-DNA phosphodiesterase 1 (TDP1): qHTS in cells in absence of CPT. DT40 Tdp1-/- hTDP1 cells, no CPT, ATP luminescence, 48 h. Potency, µM (titrated, usually from 46.2 µM), inactives show at the highest dose activity change, negative = growth inhibition, actives largely listed as inhibitors. 15% of 420,000 active. AID 686978, 2013; note: nearly all actives have a fitted effect of over 55% in size
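Cells were dispensed at 400 per well, compounds added by pin tool, plates incubated ≥48 hr at 37 °C, then CellTiter-Glo added for 30 min at room temperature before luminescence reading. Line: DT40 Tdp1-/- complemented with hTDP1; camptothecin omitted.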
PLK1 PBD inh – blocks phosphopeptide binding to human PLK1 polo-box domain; Plk1 PBD binding of FITC phosphopeptide, fluorescence polarization; Potency, µM, for the others: max response, negative = inhibition, actives largely listed as inhibitors; 2.8% of 360,000 active; note: series mostly up to about 57 µM; nearly all actives have a fitted effect of over 65% in size
TDP1 block – inhibitors of human tyrosyl-DNA phosphodiesterase TDP1 | Q9NUW8 | recombinant TDP1, AlphaScreen DNA substrate cleavage | Potency, µM (top dose mostly 130 µM), without a hit: top-dose activity change, negative = inhibition, usual class: inhibitors | 0.28% of 350,000 active; note: nearly all actives have a fitted effect of over 40% in size
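Recombinant human Tdp1 (E. coli-expressed, 1 nM final) preincubated with compounds 15 min at room temperature, then 5'-biotin/3'-phosphotyrosine-FITC DNA substrate (15 nM final) added for 5 min. AlphaScreen beads (10 ug/ml final) added 10 min; cleavage lowers signal.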
Numbers without * were called inactive; ? = inconclusive; / = not tested or not shown; [ ] = another dose, or the depositor's remark. Calls come from the whole dose curve; as a rule, active = well fitted curve in the direction sought with a large enough effect; inconclusive = small, poorly fitted or top-dose-only effect, or another doubt; inactive = no such curve, though single readings can be large; an effect the other way counts as inactive or inconclusive. % is set by controls: 0 for no effect and ±100 for the full control effect; potency is the fitted concentration of half-maximal effect.

SMILES	VDR inh	DT40 TDP1 CPT	KAT2A inh	TDP1 cell noCPT	PLK1 PBD inh	TDP1 block
COc1cc(=O)n2c(c1C(=O)NCc1ccco1)CCN(Cc1cc3ccccc3[nH]1)CC2	/	-3%	/	-5%	/	/
CCCCc1ccc(CC(=O)Nc2cc(S(=O)(=O)N3CCOCC3)ccc2O)cc1	?	-27%	-14%	?	15µM*	3%
COc1ccc(CCNC(=O)Nc2nc(C(N)Cc3ccccc3)cs2)cc1OC (stereo not given)	/	?	/	21µM*	-3%	/
Cc1cc(OCC(=O)N(Cc2sccc2C)C2CCS(=O)(=O)C2)ccc1Cl (stereo not given)	5%	?	-7%	?	/	5%
CCc1ccc(NC(=O)c2ccc3c(=O)n4nc(Nc5ccccc5C)sc4nc3c2)cc1	10%	23µM*	0%	13µM*	/	-3%
COC(=O)Cc1ccc(NC(=S)N2CCN(CCO)CC2)cc1	-1%	2%	/	-2%	-3%	/
COc1ccc2c(c1OC)C(=O)N1c3ccccc3C(=O)OC21 (stereo not given)	2%	-4%[9.04 µM]	/	3%[9.04 µM]	/	3%
COC(=O)c1ccc2c(=O)n(CCN3CCOCC3)c(SCC(=O)Nc3ccc(C)cc3)nc2c1	-13%	-21%	-27%	-16%	-13%	3%
CC(NC(=O)c1ccco1)c1nc(-c2ccc(C(C)(C)C)cc2)no1 (stereo not given)	5%	21µM*	-6%	21µM*	0%	9%
Cc1ccc(C(=O)N2[C@@H]3CN(C)C(=O)[C@@]2(Cc2ccccc2)[C@H]2C(=O)N(Cc4ccccc4)C(=O)[C@@H]32)cc1	-5%	0.0052µM*	/	?	-8%	/
O=[N+]([O-])c1cc(Cc2ccccc2)cc(C=Nc2ccc(N3CCOCC3)cc2)c1O	?	6%	-13%	0%	39%	11%
C[C@H]1CN=C(Nc2ccccc2)N1CCC1CCCCC1	-2%	18µM*	-4%	?	-14%	/
O=C1OCCN1c1c(-c2ccccc2)c(-c2cccs2)nc2c(-c3ccccc3)cccc12	-17%	-25%	-4%	-24%	-8%	/
Cc1ccc(Nc2c(-c3ccc(N4CCOCC4)cc3)nc3cccc(C)n23)cc1	-9%	23µM*	-1%	23µM*	/	2%
COC(=O)c1ccccc1NS(=O)(=O)c1c(C)noc1C	4%	-16%	-5%	23%	5%	1%
CCN(c1ccccc1)S(=O)(=O)c1nnc(NC(=O)COc2cccc(C)c2)s1	0%	5%	-9%	1%	/	3%
COC(=O)c1ccc(CSc2nc3ccccc3c(=O)n2-c2ccccc2)o1	-18%	?	-7%	?	-10%	3%
O=C(Nc1cnccn1)C1c2ccccc2Oc2ccccc21	-3%	-7%	-19%	-1%	-8%	2%
O=C(CCSc1ccc(Cl)cc1)N1CCN(c2ncccn2)CC1	-1%	13µM*	-3%	?	-4%	3%
CCOC(=O)c1c(C)oc2c1cc(O)c1ccccc12	7%	-18%	-5%	-17%	-17%	4%
O=C(Cc1cccc(NC(=O)C2CCN(C(=O)c3ccccc3)CC2)c1)Nc1cccc(C(=O)N2CCOCC2)c1	-8%	15%	/	-3%	-10%	/
Cc1nc(COC(=O)c2cc(O)c3ccccc3c2O)cs1	?	?	-20%	?	21µM*	3%
COc1cc(/C=N/NC(=O)c2ccccc2O)ccc1OCC(=O)Nc1ccccc1	-16%	?	-10%	?	?	/
CCOc1ccc(NC(=O)c2cnn3c2NC(C)=C(C(=O)Nc2ccc(Cl)cc2)C3c2ccc(OC)c(OC)c2)cc1 (stereo not given)	3%	23µM*	-1%	10µM*	/	0%
Cc1ccc(CNC(=O)c2ccc3nc(SCc4ccc(F)cc4)[nH]c3c2)cc1	-2%	15µM*	-11%	13µM*	/	-4%
SMILES	VDR inh	DT40 TDP1 CPT	KAT2A inh	TDP1 cell noCPT	PLK1 PBD inh	TDP1 block
CC1CC(C)CN(S(=O)(=O)c2ccc(NC(=O)C3CSC4(C)CCC(=O)N34)cc2)C1 (stereo not given)	1%	23µM*	-12%	?	-7%	/
Cc1ccc(-c2nn(CC(=O)Nc3cccc(C(F)(F)F)c3)c(=O)c3ccccc23)cc1	5%	?	-7%	?	/	/
O=C(NCC(c1cccnc1)N1CCN(c2ccc(F)cc2)CC1)c1ccco1 (stereo not given)	-5%	?	2%	16µM*	-15%	/
O=C(c1ccc2c3n(nc2c1)-c1ccccc1CO3)N1CCOCC1	-20%	8.2µM*	-16%	9.2µM*	1%	1%
COc1ccc(-c2cccc(NS(=O)(=O)c3ccc(C)s3)c2)nn1	10%	15µM*	-5%	16µM*	/	5%
CCn1c(SCC(=O)c2c[nH]c3ccccc23)nnc1-c1cccs1	5%	?	-8%	5.8µM*	11%	-3%
CC(C)CNC(=O)Nc1cc(C(=O)NCc2ccc(C(C)C)cc2)ccc1N1CCCC1	5%	?	-25%	?	/	-4%
COc1ccc(NC(=O)c2cccc(N3CCCS3(=O)=O)c2)c(OC)c1	6%	-24%	17%	12%	/	3%
COc1cc(-c2n[nH]c(=S)n2/N=C/c2cccn2C)cc(OC)c1OC	3%	?	-7%	18µM*	-7%	/
CCc1nc2c(OCc3ccc(F)c(F)c3)cccn2c1N(C)C(=O)c1ccncc1	/	-10%	/	-27%	-7%	/
O=C(NCc1ccccc1)C(c1ccccc1F)n1c(=O)c(-c2ccco2)nc2ccccc21 (stereo not given)	/	?	/	21µM*	?	/
Cc1ccc(-c2nc(CS(=O)(=O)CC(=O)N3CCCCCC3)c(C)o2)cc1	3%	?	-7%	?	-12%	5%
COc1cc(C2Nc3c(F)cccc3C3C=CCC32)cc(Br)c1OC (stereo not given)	3%	1%	0%	?	-10%	6%
C=CCn1c(SCC#N)nc2cc(Cl)ccc2c1=O	-17%	?	/	13µM*	/	0%
S=C(Nc1ccccc1)Nc1ccc(Br)cn1	-15%	6.5µM*	0%	3.7µM*	-21%	1%
Cc1cccc(C)c1NC(=O)Nc1csc2c1CCCC2	-4%	-14%	-1%	-13%	/	-2%

High-throughput results deposited in PubChem BioAssay by National Center for Advancing Translational Sciences (NCATS).
